# Where a name gives a salt, the structure may show the parent alone.
# System: Haemophilus parainfluenzae
# Test: growth AUC normalised to DMSO control (fraction of control); higher = less growth inhibition, active = hit call of the paper
# Conditions: 20 µM;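 active = AUC significantly below DMSO controls by Student t-fit with adjusted P under 0.01; inactive = not significantly reduced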
# Summary of the method: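 Hemin and NAD were added to the medium for Haemophilus parainfluenzae. All pathogens, after two anaerobic passages, were inoculated at a starting OD578 of 0.01 into pre-reduced mGAM plates with 20 μM compound and 1% DMSO under breathable seals, and OD578 was read hourly for 24 h in three biological replicates. AUC of each growth curve was obtained with the trapezoidal rule up to the exponential-to-stationary transition and normalised to DMSO controls from the same plate.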
row,Compound,growth AUC normalised to DMSO control
1,CCCCNc1ccc(C(=O)OCCN(C)C)cc1 [Tetracaine hydrochloride],1.16 (inactive)
2,CN1CCC(=C2c3ccccc3Sc3ccccc32)CC1 [Pimethixene maleate],0.908 (inactive)
3,CC(=O)N(CC(C)C(=O)O)c1c(I)cc(I)c(N)c1I (configuration not stated) [Iocetamic acid],0.965 (inactive)
4,CC(C)(Sc1cc(C(C)(C)C)c(O)c(C(C)(C)C)c1)Sc1cc(C(C)(C)C)c(O)c(C(C)(C)C)c1 [Probucol],1.01 (inactive)
5,COc1ccc(C(=O)c2ccccc2O)c(O)c1 [Dioxybenzone],0.992 (inactive)
6,Cc1c(C)c2c(c(C)c1O)CCC(C)(COc1ccc(CC3SC(=O)NC3=O)cc1)O2 (configuration not stated) [Troglitazone],0.984 (inactive)
7,CCn1cc(C(=O)O)c(=O)c2cc(F)c(N3CCN(C)CC3)cc21 [Pefloxacin],0.0557 (active)
8,CN1CCN(CCCN2c3ccccc3Sc3ccc(Cl)cc32)CC1 [Prochlorperazine dimaleate],0.913 (inactive)
9,CCOC(=O)[C@@](C)(N)Cc1ccc(O)c(O)c1 [Methyldopate hydrochloride],0.995 (inactive)
10,CCC(C)n1ncn(-c2ccc(N3CCN(c4ccc(OCC5COC(Cn6cncn6)(c6ccc(Cl)cc6Cl)O5)cc4)CC3)cc2)c1=O (configuration not stated) [Itraconazole],1.09 (inactive)
11,Cc1cccc(CN2CCN(C(c3ccccc3)c3ccc(Cl)cc3)CC2)c1 (configuration not stated) [Meclozine dihydrochloride],0.948 (inactive)
12,COc1ccc(Cl)cc1C(=O)NCCc1ccc(S(=O)(=O)NC(=O)NC2CCCCC2)cc1 [Glibenclamide],0.952 (inactive)
